Results: PubChem BioAssay
Unmarked numbers belong to inactive results. For some of these results: Measured potencies and affinities stand elsewhere. Active and inactive are the calls of the source. Unless noted, no rule for the calls is given here.

Tests used:
[1] = antimalarial activity against Dd2 strain (AID 2302;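 active = growth inhibition above 50% at the single 2 µM test dose, taken to imply half-maximal potency below 2 µM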;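 also: 0% = DMSO untreated growth and 100% = chloroquine plus artemisinin killed control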); settings: P. falciparum Dd2 in RBCs, LDH growth readout, 72 h; at 2 µM; active compounds read high
[2] = human hepatoma cell viability loss – ATP luminescence, cytotoxicity control for P. falciparum antimalarial project, primary screen (AID 2303;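 active = inhibition above 50%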;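 also: 0% = DMSO wells and 100% = digitonin-killed cells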); settings: HepG2 viability, 24-48 h, at 10 µM, active compounds read high
[3] = biological target: L-lactate dehydrogenase (Plasmodium falciparum (isolate CDC / Honduras)) (UniProt Q27743); assay: PfLDH activity inhibition – cell lysate, 3D7 strain, counter-screen for P. falciparum growth inhibition project (AID 2304);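 also: 0% = vehicle and 100% = reference inhibitor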; settings: P. falciparum 3D7 crude extract, LDH APAD/NBT absorbance; at 2 µM; active compounds read high
[4] = inhibition of 3D7 malaria parasite growth – strain 3D7 (AID 2306);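 also: 0% = DMSO wells and 100% = chloroquine plus artemisinin control wells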; settings: P. falciparum 3D7 erythrocytic growth, LDH absorbance, 72 h; at 2 µM; active compounds read high
[5] = biological target: Calcium-dependent protein kinase 1 (Plasmodium falciparum (isolate 3D7)) (UniProt P62344); assay: PfCDPK1 kinase inhibitors, biochemical, TCAMS library (AID 1159585; cut-off not given, nearly all actives have IC50 up to about 0.98 µM;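 also: inhibitors leave more ATP so luminescence rises with inhibition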); settings: recombinant PfCDPK1, Kinase-Glo ATP depletion luminescence
[6] = biological target: Plasmodium falciparum protein kinase 6 (PK6, PF3D7_1337100) (UniProt Q8IDW1); assay: PfPK6 kinase inhibitors, biochemical, TCAMS library (AID 1159586); settings: recombinant PfPK6, Kinase-Glo ATP depletion luminescence
[7] = biological target: Protein kinase 7 (PK7), Plasmodium falciparum 3D7 (PF3D7_0213400) (UniProt Q7YTF7); assay: inhibition of Plasmodium PK7 catalytic activity – biochemical, TCAMS antimalarial set, Kinase-Glo luminescence (AID 1159587); settings: recombinant PfPK7, Kinase-Glo ATP depletion luminescence
[8] = biological target: Calcium-dependent protein kinase 4 (Plasmodium falciparum (isolate 3D7)) (UniProt Q8IBS5); assay: PfCDPK4 kinase inhibitors, biochemical, TCAMS library (AID 1159588; cut-off not given, nearly all actives have IC50 up to about 0.91 µM); settings: recombinant PfCDPK4, Kinase-Glo ATP depletion luminescence
Sequence of Calcium-dependent protein kinase 4 (Plasmodium falciparum (isolate 3D7)) (Q8IBS5 whole entry, looked up): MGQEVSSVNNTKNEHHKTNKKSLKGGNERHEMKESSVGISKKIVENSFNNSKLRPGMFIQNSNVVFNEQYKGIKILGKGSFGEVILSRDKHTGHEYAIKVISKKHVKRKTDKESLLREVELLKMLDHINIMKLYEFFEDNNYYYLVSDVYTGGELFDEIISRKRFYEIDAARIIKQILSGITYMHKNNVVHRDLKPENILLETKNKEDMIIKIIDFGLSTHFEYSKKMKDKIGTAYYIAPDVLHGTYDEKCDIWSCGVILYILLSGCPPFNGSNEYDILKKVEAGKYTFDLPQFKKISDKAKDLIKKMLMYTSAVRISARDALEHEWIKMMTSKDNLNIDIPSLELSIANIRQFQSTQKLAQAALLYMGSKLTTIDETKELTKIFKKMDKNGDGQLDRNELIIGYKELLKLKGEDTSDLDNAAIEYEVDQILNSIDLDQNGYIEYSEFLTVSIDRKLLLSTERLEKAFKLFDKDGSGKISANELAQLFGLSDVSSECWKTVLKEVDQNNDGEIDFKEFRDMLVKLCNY

Sequence of L-lactate dehydrogenase (Plasmodium falciparum (isolate CDC / Honduras)) (Q27743 whole entry, looked up): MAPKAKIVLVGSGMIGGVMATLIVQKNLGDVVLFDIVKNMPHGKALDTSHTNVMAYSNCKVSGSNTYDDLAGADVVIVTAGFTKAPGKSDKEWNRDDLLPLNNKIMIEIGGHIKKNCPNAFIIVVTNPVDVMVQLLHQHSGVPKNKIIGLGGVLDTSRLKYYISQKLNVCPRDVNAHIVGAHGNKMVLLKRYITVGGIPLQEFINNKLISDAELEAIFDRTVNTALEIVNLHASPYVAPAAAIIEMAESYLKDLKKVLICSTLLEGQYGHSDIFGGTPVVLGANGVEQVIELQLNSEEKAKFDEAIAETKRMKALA
Sequence of Calcium-dependent protein kinase 1 (Plasmodium falciparum (isolate 3D7)) (P62344 whole entry, looked up): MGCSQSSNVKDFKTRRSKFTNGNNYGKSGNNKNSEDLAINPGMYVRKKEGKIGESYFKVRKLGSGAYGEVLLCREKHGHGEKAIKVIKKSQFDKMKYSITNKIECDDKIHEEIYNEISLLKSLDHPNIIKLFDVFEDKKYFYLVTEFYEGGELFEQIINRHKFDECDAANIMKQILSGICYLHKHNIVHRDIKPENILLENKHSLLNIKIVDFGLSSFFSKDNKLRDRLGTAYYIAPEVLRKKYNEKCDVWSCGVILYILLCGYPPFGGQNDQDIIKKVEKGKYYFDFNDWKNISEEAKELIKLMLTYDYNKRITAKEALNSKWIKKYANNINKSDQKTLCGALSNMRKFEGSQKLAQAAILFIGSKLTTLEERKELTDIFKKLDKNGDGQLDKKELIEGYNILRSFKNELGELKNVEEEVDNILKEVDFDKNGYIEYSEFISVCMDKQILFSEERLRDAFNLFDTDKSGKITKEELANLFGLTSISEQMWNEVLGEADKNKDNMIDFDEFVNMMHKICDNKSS
Sequence of Plasmodium falciparum protein kinase 6 (PK6, PF3D7_1337100) (Q8IDW1 1-305): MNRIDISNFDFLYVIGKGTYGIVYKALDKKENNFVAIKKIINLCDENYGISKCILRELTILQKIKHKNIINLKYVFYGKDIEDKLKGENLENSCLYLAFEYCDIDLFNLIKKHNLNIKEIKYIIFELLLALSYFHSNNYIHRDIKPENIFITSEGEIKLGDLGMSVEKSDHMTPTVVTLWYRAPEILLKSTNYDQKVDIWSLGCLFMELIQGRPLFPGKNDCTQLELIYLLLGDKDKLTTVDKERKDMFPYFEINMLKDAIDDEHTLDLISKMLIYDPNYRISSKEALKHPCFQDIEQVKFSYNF
Sequence of Protein kinase 7 (PK7), Plasmodium falciparum 3D7 (PF3D7_0213400) (Q7YTF7 1-343): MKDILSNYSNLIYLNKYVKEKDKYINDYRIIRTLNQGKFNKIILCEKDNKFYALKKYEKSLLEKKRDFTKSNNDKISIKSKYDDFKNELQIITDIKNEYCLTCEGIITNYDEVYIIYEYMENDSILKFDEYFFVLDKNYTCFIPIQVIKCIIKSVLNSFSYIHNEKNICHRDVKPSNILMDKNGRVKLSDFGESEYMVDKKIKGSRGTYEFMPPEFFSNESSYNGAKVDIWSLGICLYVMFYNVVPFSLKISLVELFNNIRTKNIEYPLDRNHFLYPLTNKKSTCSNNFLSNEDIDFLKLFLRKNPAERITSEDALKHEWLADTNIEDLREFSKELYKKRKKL

| SMILES | growth inhibition [1] | inhibition [2] | inhibition [3] [%] | growth inhibition [4] | outcome [5] | outcome [6] | outcome [7] | outcome [8] |
| --- | --- | --- | --- | --- | --- | --- | --- | --- |
| c1ccc(-c2cccc(-c3ccccn3)n2)nc1 | 99% (active) | 45% | -1 | 98% (active) | inactive | inactive | inactive | inactive |
| CN(CCCNC(=S)NC12CC3CC(CC(C3)C1)C2)CCCNc1ccnc2cc(Cl)ccc12 | 98% (active) | 73% (active) | 8 | 100% (active) | inactive | inactive | inactive | inactive |
| COc1cc(C(=O)Nc2ccc3nc(N4CCN(C)CC4)cc(C)c3c2)cc(OC)c1OC | 79% (active) | 18% | -6 | 102% (active) | inactive | inactive | inactive | inactive |
| CCN1CCC(N(Cc2ccc(-c3ccc(C(F)(F)F)cc3)cc2)C(=O)Cn2c(CCc3cccc(F)c3F)cc(=O)c3cn(C)nc32)CC1 | 87% (active) | 27% | 2 | 95% (active) | inactive | inactive | inactive | inactive |
| COc1ccccc1N1CCN(CCCCNC(=O)c2ccc(NC(=O)c3ccc(OC(F)(F)F)cc3)cc2)CC1 | 39% | 29% | -6 | 100% (active) | inactive | inactive | inactive | inactive |
| COc1ccc2ncc(Cl)c(CCN3CCC(NCc4ccc5c(n4)NC(=O)CO5)CC3)c2c1 | 26% | 25% | -1 | 92% (active) | inactive | inactive | inactive | inactive |
| CCCNCc1ccc(-c2ccc(CN(C(=O)c3nn(-c4ccccc4)nc3C)C(C)CN(C)C)cc2)nc1 (stereo not given) | 95% (active) | 27% | -8 | 95% (active) | inactive | inactive | inactive | inactive |
| O=C(N[C@@H](CC1CCCCC1)C(=O)NCCN1CCCCC1)c1ccc(O)c(-c2cccc(C(F)(F)F)c2)c1 | 97% (active) | -5% | 6 | 99% (active) | inactive | inactive | inactive | inactive |
| Cc1cc(N[C@@H](Cc2ccccc2)C(=O)NC2CCCC2)nc(NCCOc2ccccc2)n1 | 48% | 40% | 0 | 98% (active) | inactive | inactive | inactive | inactive |
| O=C(N[C@@H](Cc1ccccc1)[C@H](O)CNCCC(F)(F)F)c1cccc(CCC2CC2)c1 | 13% | -4% | 5 | 87% (active) | inactive | inactive | inactive | inactive |
| CC(C)(C)c1cc(Cn2ccnc2)cc(C(C)(C)C)c1O | 3% | 4% | -2 | 85% (active) | inactive | inactive | inactive | inactive |
| COc1ccc2ncc(F)c([C@H](O)CN3CCC(NCc4ccc5c(c4)NC(=O)CO5)CC3)c2c1 | 101% (active) | 16% | -1 | 102% (active) | inactive | inactive | inactive | inactive |
| COc1ccc(CNC2CCN(C)CC2)cc1-c1ccc(S(=O)(=O)NC2CCC2)cc1 | 76% (active) | 58% (active) | 1 | 98% (active) | inactive | inactive | inactive | inactive |
| OCCN1CCN(Cc2cccc(-c3ccc(-c4nc5ccc(C(F)(F)F)cc5[nH]4)s3)c2)CC1 | 98% (active) | 42% | -5 | 101% (active) | inactive | inactive | inactive | inactive |
| O=C(N[C@@H](Cc1ccccc1)C(=O)NCCN1CCCC1)c1ccc(O)c(-c2ccc(Cl)c(Cl)c2)c1 | 46% | 8% | -2 | 95% (active) | inactive | inactive | inactive | inactive |
| O=C(NCC1CCN(Cc2cccc(C(F)(F)F)c2)C1)c1cc(-c2cccc(C(F)(F)F)c2)cs1 (stereo not given) | 74% (active) | 35% | -2 | 100% (active) | inactive | inactive | inactive | inactive |
| CC[C@H]1CN(Cc2ccccc2Br)CC[C@H]1CCCc1ccnc2ccc(O)cc12 | 2% | 12% | -4 | 86% (active) | inactive | inactive | inactive | inactive |
| Oc1ccc(CCCc2cc(Oc3c(I)cc(CCc4ncc[nH]4)cc3I)ccc2O)cc1 | 7% | 26% | -9 | 95% (active) | inactive | inactive | inactive | inactive |
| CN1CCC(C(=O)N(Cc2ccc(-c3ccc(CNCCc4ccc(S(C)(=O)=O)cc4)cn3)cc2)C2CCN(Cc3ccccc3)CC2)CC1 | 95% (active) | 11% | -5 | 102% (active) | inactive | inactive | inactive | inactive |
| Cc1ccccc1C1CCN(c2ncc(C(=O)Nc3ccccc3)cc2Cl)CC1 | 83% (active) | 29% | -3 | 83% (active) | inactive | inactive | inactive | inactive |
